Most compounds without a hit are left out; they make up all but 3.1% or so of the library.
Anthrax LF prot: inhibitors of Bacillus anthracis lethal factor protease | P15917 | multiplex microsphere protease cleavage assay, LF | inhibition, % at 10 µM | 360,000 compounds, 0.12% hits; note: plate controls were buffer without enzyme for full effect and enzyme alone for no effect
BoNT F protease: blocks Botulinum neurotoxin F light chain protease. Multiplex microsphere protease cleavage assay, flow cytometry. inhibition, % at 10 µM. 360,000 compounds, 0.22% hits. AID 588497; in the data active = inhibition above about 35%, passing the limit was not always enough; inconclusive = no clear call, values can overlap the other calls; note: plate controls were buffer without enzyme for full effect and enzyme alone for no effect
SSB-PriA inh: blocks PriA binding to SSB C-terminal tail; AlphaScreen SSBct-PriA binding, biotinylated peptide; inhibition, % at 33 µM; 430,000 compounds, 0.6% hits; AID 1272365; in the data active = inhibition mostly above about 37%, no sharp cut-off; inactive = mostly below about 20%;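 note: plate controls were negative control peptide for no effect and reference peptide for full effect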
BoNT A protease: blocks Botulinum neurotoxin A light chain protease. AID 588499. 360,000 compounds, 0.17% hits. inhibition, % at 10 µM. multiplex microsphere protease substrate cleavage, flow cytometry; note: plate controls were buffer without enzyme for full effect and enzyme alone for no effect
Autofluor counter: compound fluorescence in toxin protease inhibitor counterscreen; fluorescence intensity (no concentration beside the values); compound autofluorescence counterscreen, microsphere flow cytometry; hits give high values; AID 624483; 360,000 compounds, 3.1% hits; in the data active = fluorescence intensity above about 16000; inconclusive = no clear call, values can overlap the other calls
* marks the source's active call; other numbers are inactive results; i = inactive; ? = inconclusive; / = not tested or not shown; ! = a repeat was not active. Cut-off read from the data, not from the text of the source, unless noted: active = inhibition above about 30%; inconclusive = no clear call, values can overlap the other calls; inactive = below that.

SMILES	Anthrax LF prot	BoNT F protease	SSB-PriA inh	BoNT A protease	Autofluor counter
CC(=O)N1CCN(Cc2nc3cc(NC(=O)c4ccccc4Cl)ccc3n2C)CC1	5	-2	-10	0	4843
Cc1csc(SCc2nnc(-c3ccc(Cl)cc3)o2)n1	-3	2	-10	1	3170
Brc1cc2c(cc1C1Nc3ccccc3C3C=CCC31)OCO2 (stereo not drawn)	-1	0	8	0	2442
CCOC(=O)c1c(C)[nH]c(C(=O)COC(=O)CN2C(=O)C3CCCCC3C2=O)c1C (stereo not drawn)	7	-1	-16	2	9323
Cc1ccc(NC(=O)COc2ccc(Br)cc2CO)cc1	-1	-8	-9	-5	22055*
CCOC(=O)C1(Cc2ccccc2C)CCCN(C(=O)c2ccoc2)C1 (stereo not drawn)	-1	-2	41*	1	4417
O=C1CC(=O)N(CCc2ccccc2)C(=O)N1CCc1ccccc1	-2	-3	-4	2	22637*
COc1ccc2nc3ccccc3nc2c1N	-6	-29	48*	-3	3756
CN(C)c1nc2sc3c(c2c(=O)n1C)CC(C)(C)OC3	-4	2	-8	-1	2567
CC(=O)CSc1nnc(-c2ccc(S(=O)(=O)N3CCOCC3)cc2)n1C	-1	3	1	-1	6054
CC(C)C(NC(=O)c1ccc(S(=O)(=O)N2CCOCC2)cc1)c1nc2ccccc2[nH]1 (stereo not drawn)	-3	-3	-11	0	22568*
OCCN(Cc1ccccc1)Cc1ccccc1F	-5	-6	-13	-1	11295
CCN(CC(=O)Nc1ccc(NC(C)=O)cc1)C(=O)CSCC(=O)Nc1ccc(C)cc1	-8	-16	-3	-18	10095
Cc1nc2cc(NC(=O)C3CN(S(=O)(=O)C4CC4)C3)ccc2s1	/	/	0	/	/
CC[n+]1c(/C=C2\Sc3ccccc3N2C)ccc2cccc(C)c21	-31	-60	/	62*	4252
Cn1c(=O)cc(OCCCC(=O)Nc2ccc3c(c2)OCCO3)c2ccccc21	-2	2	-8	2	21630*
CCCn1c(SCC(=O)NCCc2ccc(OC)c(OC)c2)nc2c1c(=O)n(C)c(=O)n2C	-2	4	-24	4	18189*
C=CCOc1c(Br)cc(C=NO)cc1OCC	/	/	-21	/	/
CCOc1ccc(-c2cc(C(=O)Nc3nc4ccc(Cl)cc4s3)no2)cc1	/	/	-18	/	/
CC(=O)Nc1ccc2nc(NC(=O)C3c4ccccc4Oc4ccccc43)sc2c1	/	/	9	/	/
COc1cccc(-n2c(SCC(=O)Nc3sc4c(c3C(N)=O)CCC4)nc3ccccc3c2=O)c1	-3	-2	-25	-1	16606*
O=C(Nc1nc(CC(=O)N2CCN(c3ccccc3F)CC2)cs1)c1ccc[nH]c1=O	/	/	3	/	/
CN(c1ccccc1)C(c1ccc(F)cc1)c1nnnn1C1CCCC1 (stereo not drawn)	-5	-8	-27	?	23833*
N#Cc1c(N)sc2c1CCCCCC2	-3	-4	8	-2	24025*
O=C(Oc1c(Cl)cc(Cl)c2ccccc12)N1CCCCC1	-2	-4	-37	0	2243
SMILES	Anthrax LF prot	BoNT F protease	SSB-PriA inh	BoNT A protease	Autofluor counter
c1ccc(-c2ccc(CN3CCN(c4ncccn4)CC3)cc2)cc1	-12	-2	-16	-1	16137*
COc1cccc(C2=NO[C@@H]3C(=O)N(c4ccc5c(c4)OCCO5)C(=O)[C@H]23)c1OC	0	6	-8	4	20829*
Cc1ccccc1-n1c(CC2CCN(C(=O)C3CC4C=CC3C4)CC2)n[nH]c1=O (stereo not drawn)	/	/	-10	/	/
COc1ccc(CCNC(=O)CN(C2CCCCC2)S(C)(=O)=O)cc1OC	1	-2	-16	1	7890
COC(=O)c1ccc(CSc2nnc(-c3ccccc3)c3sc(C)nc23)o1	/	/	-13	/	/
COc1ccc(C)cc1S(=O)(=O)Oc1cccc(C)c1C	/	/	-9	/	/
CCCS(=O)(=O)N1CCN(Cc2nc3ccc(OC)cc3[nH]2)CC1	/	/	-4	/	/
COc1ccc(C(CNC(=O)c2cc3ccccc3cc2OC)N2CCCC2)cc1 (stereo not drawn)	1	0	-14	?	27989*
O=S(=O)(N1CCOCC1)N1CCSC(c2ccccc2F)CC1 (stereo not drawn)	/	/	-15	/	/
CCOc1cc(C=NN=C2NC(=O)C(CC(=O)O)S2)ccc1OS(=O)(=O)c1ccc(C)cc1 (stereo not drawn)	/	/	-9	/	/
CCCCn1c(O)c(C(C)=NCCc2c[nH]c3ccccc23)c(=O)[nH]c1=O	1	?	-5	-3	5010
CS(=O)(=O)N(CC(=O)NCCc1ccccc1)C1CCCCC1	0	7	0	5	18975*
O=C(CSCc1ccccc1)NCCn1ccnc1-c1ncccn1	/	/	42*	/	/
O=P(Nc1cccnc1)(Oc1ccccc1Cl)Oc1ccccc1Cl	30*	86*	1	7	7876
CCCC(=O)Nc1cc(=O)n(C)c(=O)n1C	-4	0	-20	-1	6070
CCOC(=O)c1cc(CC)sc1NC(=O)Cc1ccccc1	-4	-3	-82	?	20942*
Cc1ccccc1-c1noc(C[C@H]2CCCN(C(=O)c3ccno3)C2)n1	/	/	-9	/	/
COc1ccccc1NC(=O)Cn1nc(C(F)(F)F)c2c1CCCC2	2	-3	-26	-2	25001*
O=C(c1ccc(-n2cccc2)cc1)N1CCN(Cc2ccccc2)CC1	-16	-5	5	1	6926
O=C(Cc1ccccc1)NCCS(=O)(=O)N1CCN(c2cccc(Cl)c2)CC1	/	/	-2	/	/
O=C(N/N=C/c1ccco1)/C(=C/c1cccc([N+](=O)[O-])c1)NC(=O)c1ccccc1	-1	2	/	0	22258*
Brc1ccc(Cn2c(-c3ccc(Br)o3)nc3ccccc32)o1	-3	-2	57*!	0	2197
CSc1nc(N)nc(SCC(=O)CC(=O)OC(C)C)c1C#N	0	-3	-15	?	20850*
O=C1CCSCC(C(=O)Nc2ccc(F)c(Cl)c2)N1 (stereo not drawn)	/	/	1	/	/
O=C(NCCn1ccc(-c2ccccn2)n1)[C@H]1CC(=O)N(c2ccccc2)C1	/	/	-4	/	/
SMILES	Anthrax LF prot	BoNT F protease	SSB-PriA inh	BoNT A protease	Autofluor counter
CCCC1=C(C(=O)OCC)C(c2cccs2)C(C#N)=C(N)O1 (stereo not drawn)	0	-1	-2	0	22890*
CCOc1ccc(S(=O)(=O)N2CCN(S(=O)(=O)c3ccc(OCC)cc3)C(C)C2)cc1 (stereo not drawn)	-5	-2	-5	-2	17504*
CCNC(=O)N1CCN(Cc2nc(-c3ccc(Cl)cc3)cs2)CC1	/	/	9	/	/
O=C(O)CSc1nnc(Cn2c(=O)sc3ccccc32)n1-c1cccc(Cl)c1	-8	7	-1	7	20449*
Cc1ccc(C2CC(=O)c3cnc(N4CCN(c5ccccc5)CC4)nc3C2)cc1 (stereo not drawn)	-8	-6	-1	-1	9394
Cc1ccc(-c2csc(NN=Cc3ccco3)n2)cc1	/	/	28	/	/
CCCN1CCCc2cc(CCNC(=O)COc3ccccc3)ccc21	/	/	95*	/	/
CN(C)c1ccc(P(=O)(OC2CCCCC2)C(O)c2cccnc2)cc1 (stereo not drawn)	1	8	-9	0	5327
Fc1ccc(C=NN2CCCCC2)c(F)c1	/	/	43*	/	/
Cc1cc(NC(=O)COC(=O)c2ccc(C)c(C)c2)no1	-10	-5	-1	0	4081
CCCCOc1ccc(OCCSc2nc3ccccc3n2CC(=O)O)cc1	6	?	-3	-1	4100
O=C(Nc1cccc(Cl)c1)C1CCCN(S(=O)(=O)c2ccc(F)cc2)C1 (stereo not drawn)	0	-4	-11	0	20734*
COC(=O)C1CCN(C(=O)/C=C/c2ccc(OC)cc2)CC1	35*	i	-4	-21	?
Cc1nc2c(ccc3nc(NC(=O)COc4ccccc4)sc32)s1	/	/	2	/	/
CC(C)C(=O)Nc1ccc(Cc2ccc(NC(=O)C(C)C)c(O)c2)cc1O	-2	-2	-3	0	16658*

From PubChem
